Only a selection was taken, and hits are over-represented in it overall.
HT1080-NT tox = kills 2HG-producing HT-1080-NT fibrosarcoma cells; HT-1080-NT fibrosarcoma viability, CellTiter-Glo ATP luminescence, 48 h; Potency, µM (series often up to 46.1 µM), without a hit: at the highest dose activity, negative = less viability, actives largely listed as cytotoxic; 360,000 tested, 1.6% active;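 also: NT is the 2HG producing partner of a matched IDH1 knockdown line; potency is read from the fitted curve at half-maximal effect; 0% = DMSO-treated cells and -100% = media-only wells without cells; nearly all actives have a fitted effect of over 55% in size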
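Viability by CellTiter-Glo luminescence after 48 h compound exposure at 37C of HT-1080-NT cells (750/well, RPMI, 5% FBS). % activity scaled between DMSO wells and medium-only wells, then curve-fitted and categorized by curve class.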
12-LOX inh = inhibitors of human 12S-lipoxygenase ALOX12; P18054; 580,000 tested, 1.1% active; Potency, µM (series often up to 108 µM), without a hit: at the highest dose activity change, negative = inhibition, most hits filed as inhibitors; purified 12hLO, xylenol orange hydroperoxide absorbance; also: potency is read from the fitted curve at half-maximal effect
Target sequence (P18054 whole entry, looked up): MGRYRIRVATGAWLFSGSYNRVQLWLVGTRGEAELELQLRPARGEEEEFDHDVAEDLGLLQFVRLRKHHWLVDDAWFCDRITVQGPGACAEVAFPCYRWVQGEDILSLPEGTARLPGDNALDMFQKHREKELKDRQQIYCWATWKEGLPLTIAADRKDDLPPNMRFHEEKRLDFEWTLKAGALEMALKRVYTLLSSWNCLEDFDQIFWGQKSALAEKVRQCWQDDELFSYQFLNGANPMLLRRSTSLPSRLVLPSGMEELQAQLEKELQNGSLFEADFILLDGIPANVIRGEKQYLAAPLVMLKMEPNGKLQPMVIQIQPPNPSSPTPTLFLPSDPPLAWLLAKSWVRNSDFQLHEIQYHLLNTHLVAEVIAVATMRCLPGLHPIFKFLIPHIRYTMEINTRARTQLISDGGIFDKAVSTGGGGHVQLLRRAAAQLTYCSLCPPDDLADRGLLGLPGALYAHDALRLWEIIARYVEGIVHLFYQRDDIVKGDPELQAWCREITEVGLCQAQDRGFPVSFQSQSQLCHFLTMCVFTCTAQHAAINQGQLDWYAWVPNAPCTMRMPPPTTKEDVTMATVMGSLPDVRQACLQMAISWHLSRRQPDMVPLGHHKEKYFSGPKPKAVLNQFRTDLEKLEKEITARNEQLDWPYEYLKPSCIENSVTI
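Purified human 12hLO (150 nM final) in 25 mM Hepes, 0.01% Triton X-100, pH 7.0 was preincubated 15 min at room temperature with compound. Then 40 uM arachidonic acid was added, 30 min. Hydroperoxide was read by Fe-XO absorbance ratio 573/405 nm.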
TDP1 cell CPT = DT40-hTDP1 cell growth loss with CPT. chicken DT40 Tdp1-/-;hTDP1 cells + 20 nM CPT, ATP luminescence, 48 h. Potency, µM (doses to about 46.2 µM), inactives show top-dose activity change, negative = growth inhibition, most hits filed as inhibitors. 420,000 tested, 12% active. AID 686979; also: potency is read from the fitted curve at half-maximal effect; nearly all actives have a fitted effect of over 55% in size
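Chicken DT40 Tdp1-/- cells stably complemented with human TDP1 were seeded at 400 cells/well in medium containing 20 nM camptothecin, exposed to pin-transferred compounds, and grown at 37 °C for at least 48 hr. Viability was read as ATP luminescence.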
HT1080 IDH1KD tx = HT-1080 IDH1 knockdown cell toxicity (counter line); HT-1080 IDH1 knockdown viability, ATP luminescence, 48 h; Potency, µM (highest dose often 46.1 µM), for the others: at the highest dose activity, negative = toxicity, hits mostly cytotoxic; 360,000 tested, 2% active;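 also: potency is read from the fitted curve at half-maximal effect; 0% = DMSO wells and -100% = cell-free medium wells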
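HT-1080-IDH1KD cells (IDH1 knocked down), 750/well in RPMI with 5% FBS, treated with compound 48 h at 37 degrees C. Viability by CellTiter-Glo luminescence, normalised to DMSO and no-cell wells; concentration-response curves classed.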
IL1B secr inh = inflammasome signaling inhibition, IL-1 beta readout. AID 743279. activity change, % at 57.5 µM. 360,000 tested, 4.7% active. THP-1 LPS/ATP IL-1B secretion, AlphaLISA, 16 h; stronger effect = lower value; in the data active = activity change below about -50%; inconclusive = mostly about -30% to -49%
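THP-1 cells pretreated 1 hr with compounds (up to 57.5 uM final), then stimulated with LPS (250 ng/mL final) plus ATP (1.25 mM final); secreted IL-1B measured by AlphaLISA after 16 hr, decreased signal indicating inhibition.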
DT40 TDP1 no CPT = qHTS for Inhibitors of human tyrosyl-DNA phosphodiesterase 1 (TDP1): qHTS in cells in absence of CPT; Potency, µM (top dose mostly 46.2 µM), for the others: at the top dose activity change, negative = growth inhibition, actives largely listed as inhibitors; AID 686978, 2013; 420,000 tested, 15% active; DT40 Tdp1-/- hTDP1 cells, no CPT, ATP luminescence, 48 h; also: potency is read from the fitted curve at half-maximal effect; nearly all actives have a fitted effect of over 55% in size
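Chicken DT40 Tdp1-/- cells stably complemented with human TDP1 were seeded at 400 cells/well with DMSO in place of 20 nM camptothecin. After compound pinning, cells grew at least 48 hr at 37 °C; viability read by CellTiter-Glo luminescence.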
* hit, by the source's call; i = inactive; ? = inconclusive; / = no result given; [ ] = dose if it differs, or a comment. Unless noted, calls follow the shape of the dose curve; as a rule, active = well fitted curve in the direction sought with a large enough effect; inconclusive = small, poorly fitted or top-dose-only effect, or another doubt; inactive = no such curve, though single readings can be large; an effect the other way counts as inactive or inconclusive. Unless noted, % is scaled to controls: 0 for no effect and ±100 for the full control effect.

SMILES	HT1080-NT tox	12-LOX inh	TDP1 cell CPT	HT1080 IDH1KD tx	IL1B secr inh	DT40 TDP1 no CPT
O=C(CCC1N=C2c3ccccc3N=C(SCc3ccccc3Cl)N2C1=O)NCCc1ccccc1 (stereo unspecified)	/	-14%	?	/	/	-30%
N=c1n(CCN2CCOCC2)c2ccccc2n1CC(=O)c1ccc(Cl)c(Cl)c1	-23%	?	?	?	-7	18µM*
CCN1CCN(Cc2cc(C)cc(CN(C)Cc3ncc(C)[nH]3)c2C)CC1	/	49%	/	/	/	/
CCCCC(=O)N1C/C=C\[C@H](c2ccc(OC)cc2)N(Cc2ccc(F)cc2)C(=O)[C@@H]1C	0%	?	?	-2%	8	16µM*
CCOC(=O)c1ccc(Nc2nc(N)c(C(=O)c3ccc(C)cc3C)s2)cc1	/	-13%	/	/	/	/
Cc1ccc(-c2cnc(CCC(=O)NCc3ccc(OCC(F)(F)F)cc3)o2)cc1	/	3%	/	/	/	/
O=C(Nc1ccccc1Sc1ccccc1)C1CC=CCC1 (stereo unspecified)	/	-3%	/	/	/	/
CN(CC(=O)Nc1ccc(Cl)c(C(F)(F)F)c1)C(=O)C1CCN(C(=O)c2ccc(Cl)cc2)CC1	?	185%	?	?	?	?
COc1ccc(NC(=O)c2c3c(nc4ccccc24)CCN(Cc2ccccc2)C3)c(OC)c1	-20%	1%	16µM*	2%	-14	?
O=C(Nc1ccc(F)cc1)C(c1ccncc1)N1CCN(c2cccc(C(F)(F)F)n2)CC1 (stereo unspecified)	?	-5%	?	?	-11	21µM*
Cc1ccc2c(Cl)cc(Cl)c(OCC(=O)Nc3cc(S(=O)(=O)N(C)C)ccc3C)c2n1	-13%	4%	23µM*	-23%	?	15µM*
CC(C(=O)NC1CC1)N1CCN(c2oc(-c3ccco3)nc2C#N)CC1 (stereo unspecified)	/	-4%	/	/	/	/
CC(C)(C)N1C(=O)c2ccc(C(=O)NCc3ccco3)cc2C1=O	2%	-24%	-28%	-2%	-58*	?
COc1ccc(Br)cc1/C=C/C(=O)Nc1ccc2ccccc2c1	11%	-8%	?	1%	-20	?
O=C(NCCC1=CCCCC1)c1cc(S(=O)(=O)N2CCOCC2)ccc1F	1%	10%	13µM*	-6%	15	?
COc1ccc2[nH]c3c(c2c1)CCN1C(=O)N([C@@H](C)C(=O)NCC2CCCO2)C(=O)[C@]31C (stereo partly specified)	4%	3%	-5%	1%	8	-8%
COc1ccc(/C=N/n2cnnc2SCc2ccccc2)cc1	-17%	-5%	?	-12%	-20	21µM*
Cc1ccccc1-c1cc(N2CCNCC2)ncn1	/	?	-9%	/	/	-5%
CCc1ccc2c(c1)-c1ccccc1S(=O)(=O)N2CC(=O)Nc1ccccc1C(F)(F)F	/	26%	/	/	/	/
O=C(Nc1nnc(-c2ccc(Cl)s2)o1)C1CCCCC1	-8%	-2%	15µM*	-7%	-13	?
COc1cccc2c1O/C(=N\O)C(C(=O)Nc1ccc(C)cc1)C2 (stereo unspecified)	?	0%	5.8µM*	15µM*	0	5.2µM*
CCN(CC)c1ccc(NC(=O)c2cccc(OC)c2)c(C)c1	?	-2%	29µM*	?	-21	?
COc1ccc(-c2c(C3=CCCCC3)oc3ccc(-c4ccc5c(c4)OCO5)cc23)cn1	9%	?	?	5%	-12	15µM*
Cc1ccc(-c2cn3c(n2)CO[C@@H](CNC(=O)NCc2ccccc2)C3)cc1	/	60%[176 µM]	/	/	/	/
O=c1/c(=C\c2cccn2-c2ccccc2)sc2nc3ccccc3n12	?	-18%	?	17%	1	?
SMILES	HT1080-NT tox	12-LOX inh	TDP1 cell CPT	HT1080 IDH1KD tx	IL1B secr inh	DT40 TDP1 no CPT
COc1c(C)cc(NS(=O)(=O)c2ccc3c(c2)OCCO3)cc1C	/	?	9.2µM*	/	/	2.6µM*
CCOC(=O)C1=C[C@@H](CC)N(S(=O)(=O)c2ccc([N+](=O)[O-])cc2)[C@H]1c1ccccc1	7%	-2%	21µM*	3%	22	?
N#Cc1ccc(-c2ccccc2)nc1SCCN1CCOCC1	-2%	-18%	-30%	-19%	-75*	?
CCOc1ccccc1C1C(C(=O)Nc2ccccc2)=C(C)Nc2nc(SCC(=O)c3ccc(C)cc3)nn21 (stereo unspecified)	/	?	7.3µM*	/	/	9.2µM*
CCCCCc1c(C)nc(Nc2nc(C)c3cc(OCC)ccc3n2)[nH]c1=O	/	3%	/	/	/	/
CN(C)c1ccc(-c2nc(-c3cccs3)c(-c3cccs3)[nH]2)cc1	/	?	10µM*	/	/	9.2µM*
COC(=O)[C@]12CCCCC=C1N(Cc1ccccc1)C(=O)[C@H](CC(=O)N1CCN(C(=O)c3ccco3)CC1)C2	9%	2%	?	14%	-3	?
Cc1ccc(S(=O)(=O)CC(=O)N2CCN(c3nc4c(F)cccc4s3)CC2)cc1	/	-27%	21µM*	/	/	18µM*
Cc1ccc(NC2(c3nnnn3-c3ccccc3C)CCCCC2)c(C)c1	/	-10%	/	/	/	/
NC(COCc1ccccc1)c1csc(Nc2ncccn2)n1 (stereo unspecified)	-28%	17%	-6%	-19%	-24	?
O=C(NCC1CCCN1S(=O)(=O)c1cccs1)c1cccc(F)c1 (stereo unspecified)	-1%	-18%	16µM*	-3%	3	18µM*
CC(=O)OC1CC(O)C(C)(C)C2CC(OC(C)=O)[C@]3(C)C(CC[C@@]4(C)C(c5ccoc5)OC(=O)C5OC534)[C@]12C (stereo partly specified)	/	/	5%	/	/	10%
O=C(Nc1ccccc1)c1cccc(Cn2cc(C(F)(F)F)ccc2=O)c1	3%	i	?	-6%	-4	21µM*
COc1ccc(CCNC(=O)CSc2nc(-c3ccccc3C)nc3cc(=O)[nH]n23)cc1OC	/	2%	/	/	/	/

Screening data as filed in PubChem.
